Measurements: PubChem BioAssay (Tox21)
“And” between values parts separate entries of the source, which are not always exact repeats. Equal entries are not always repeated. A number with no mark means an inactive call. Entries that show only a call come without a potency. The source made the active and inactive calls. Unless noted, the call rests on the fitted dose curve; in most records, active means well fitted curve in the direction sought with a large enough effect in the repeat runs; inconclusive means weak or mixed curves; inactive means no such curve, though single readings can be large; an effect the other way counts as inactive or inconclusive.

Legend:
[1] = qHTS assay to identify small molecule antagonists of the thyroid receptor (TR) signaling pathway (AID 743065); further: nearly all actives have a fitted effect of over 55% in size; further: potency means the concentration at half of the fitted maximal effect
Method in brief: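 GH3.TRE-Luc rat pituitary cells (two TREs driving luciferase) were dosed with compound, then stimulated with 1 nM T3 (final) for 23.5 h at 37 C. ONE-Glo luminescence was the read-out, with CellTiter-Fluor fluorescence as the cytotoxicity counter-screen.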

[2] = tested on: thyroid hormone receptor (rat, GH3 cells); experiment: qHTS assay to identify small molecule agonists of the thyroid receptor (TR) signaling pathway (AID 743066; calls by dose curve)
[3] = qHTS assay to identify small molecule antagonists of the estrogen receptor alpha (ER-alpha) signaling pathway - cell viability counter screen (AID 743074; calls by dose curve;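 further: HEK293 cells carrying ER-alpha-UAS-bla reporter stimulated with 17beta-estradiol; nearly all actives have a fitted effect of over 45% in size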; further: potency means the concentration at half of the fitted maximal effect)
[4] = qHTS assay to identify small molecule antagonists of the estrogen receptor alpha (ER-alpha) signaling pathway using the BG1 cell line - cell viability counter screen (AID 743081);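 further: compound given together with 17beta-estradiol as the ER stimulus; nearly all actives have a fitted effect of over 45% in size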; further: potency means the concentration at half of the fitted maximal effect
Aromatase (Homo sapiens) = Aromatase (Homo sapiens) (UniProt P11511); experiment: qHTS assay to identify aromatase inhibitors (AID 743083); further: nearly all actives have a fitted effect of over 55% in size; further: potency means the concentration at half of the fitted maximal effect
Aromatase (Homo sapiens), sequence (P11511 whole entry, looked up): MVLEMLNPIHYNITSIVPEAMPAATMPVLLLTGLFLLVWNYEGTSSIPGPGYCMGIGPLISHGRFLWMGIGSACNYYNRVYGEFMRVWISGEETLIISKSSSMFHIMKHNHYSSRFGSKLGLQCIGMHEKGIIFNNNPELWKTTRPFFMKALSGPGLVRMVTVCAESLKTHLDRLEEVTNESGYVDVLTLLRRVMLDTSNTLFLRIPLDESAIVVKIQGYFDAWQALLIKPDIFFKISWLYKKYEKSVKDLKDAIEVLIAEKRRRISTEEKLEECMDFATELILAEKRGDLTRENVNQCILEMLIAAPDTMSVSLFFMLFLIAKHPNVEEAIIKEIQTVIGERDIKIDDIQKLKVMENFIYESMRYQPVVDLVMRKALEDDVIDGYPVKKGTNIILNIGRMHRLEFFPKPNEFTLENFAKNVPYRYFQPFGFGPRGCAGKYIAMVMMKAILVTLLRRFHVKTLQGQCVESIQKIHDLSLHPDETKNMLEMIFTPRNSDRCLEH

[5] = qHTS assay to identify aromatase inhibitors - cell viability counter screen (AID 743084);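 further: cells stimulated with testosterone during compound exposure; nearly all actives have a fitted effect of over 55% in size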; further: potency means the concentration at half of the fitted maximal effect
[6] = qHTS assay to identify small molecule that activate the aryl hydrocarbon receptor (AhR) signaling pathway - cell viability counter screen (AID 743086);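 further: HepG2 liver cells carrying the AhR DRE luciferase reporter; nearly all actives have a fitted effect of over 45% in size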
Method in brief: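 HepG2-AhR-luc (HG2L7.5c1) cells, 4000/well, treated 24 h at 37 C with compound; viability measured as CellTiter-Fluor fluorescence after 30 min in the same wells as the luciferase read.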

[7] = qHTS assay to identify small molecule antagonists of the peroxisome proliferator-activated receptor gamma (PPARg) signaling pathway - cell viability counter screen (AID 743194); further: nearly all actives have a fitted effect of over 55% in size; further: potency means the concentration at half of the fitted maximal effect
Method in brief: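 Cytotoxicity counter screen in PPARg-bla HEK293H cells, same wells as reporter assay. Compounds plus 50 nM rosiglitazone (final) for 17 h at 37 C, then viability read by CellTiter-Glo luminescence.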

[8] = qHTS assay for small molecule agonists of the antioxidant response element (ARE) signaling pathway (AID 743202; active means well fitted activation curve with a large enough effect in the signal ratio in the repeat runs, not every such curve was filed as active; inconclusive means weak or mixed curves, or effect the other way; inactive means no such curve, though single readings can be large or run the other way; the % refers to the signal ratio; further: potency means the concentration at half of the fitted maximal effect)
Method in brief: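 HepG2 ARE-bla reporter line, 2,000 cells/well; 5 h preincubation 37 C/5% CO2; compound (DMSO) 16 h 37 C; B/G FRET substrate 2 h RT; fluorescence intensity.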

[9] = qHTS assay for small molecule activators of the heat shock response signaling pathway - cell viability counter screen (AID 743209); further: nearly all actives have a fitted effect of over 50% in size; further: potency means the concentration at half of the fitted maximal effect
Method in brief: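 Cytotoxicity counter screen run in the same wells as the heat-shock bla reporter assay: HeLa HSE-bla cells, 5 h compound exposure at 37 C, viability read by CellTiter-Glo luminescence.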

[10] = qHTS assay for small molecule activators of the heat shock response signaling pathway (AID 743210; active means well fitted activation curve with a large enough effect in the signal ratio in the repeat runs, with a control signal flat, not every such curve was filed as active; inconclusive means weak or mixed curves; the % refers to the signal ratio; further: potency means the concentration at half of the fitted maximal effect;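 on activation: HeLa cells with beta-lactamase reporter driven by heat shock elements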)
Method in brief: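 Beta-lactamase reporter read-out: FRET substrate fluorescence after 2.5 h at RT, following 5 h compound treatment at 37 C of HeLa cells carrying HSE-driven bla reporter; quantitative HTS format.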

[11] = molecular target: Aryl hydrocarbon receptor (Homo sapiens) (UniProt P35869); experiment: qHTS assay to identify small molecule that activate the aryl hydrocarbon receptor (AhR) signaling pathway (AID 743085); further: nearly all actives have a fitted effect of over 15% in size; further: potency means the concentration at half of the fitted maximal effect;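 on activation: HG2L7.5c1 human HepG2 liver cells with stably integrated DRE-driven firefly reporter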
Aryl hydrocarbon receptor (Homo sapiens), sequence (P35869 whole entry, looked up): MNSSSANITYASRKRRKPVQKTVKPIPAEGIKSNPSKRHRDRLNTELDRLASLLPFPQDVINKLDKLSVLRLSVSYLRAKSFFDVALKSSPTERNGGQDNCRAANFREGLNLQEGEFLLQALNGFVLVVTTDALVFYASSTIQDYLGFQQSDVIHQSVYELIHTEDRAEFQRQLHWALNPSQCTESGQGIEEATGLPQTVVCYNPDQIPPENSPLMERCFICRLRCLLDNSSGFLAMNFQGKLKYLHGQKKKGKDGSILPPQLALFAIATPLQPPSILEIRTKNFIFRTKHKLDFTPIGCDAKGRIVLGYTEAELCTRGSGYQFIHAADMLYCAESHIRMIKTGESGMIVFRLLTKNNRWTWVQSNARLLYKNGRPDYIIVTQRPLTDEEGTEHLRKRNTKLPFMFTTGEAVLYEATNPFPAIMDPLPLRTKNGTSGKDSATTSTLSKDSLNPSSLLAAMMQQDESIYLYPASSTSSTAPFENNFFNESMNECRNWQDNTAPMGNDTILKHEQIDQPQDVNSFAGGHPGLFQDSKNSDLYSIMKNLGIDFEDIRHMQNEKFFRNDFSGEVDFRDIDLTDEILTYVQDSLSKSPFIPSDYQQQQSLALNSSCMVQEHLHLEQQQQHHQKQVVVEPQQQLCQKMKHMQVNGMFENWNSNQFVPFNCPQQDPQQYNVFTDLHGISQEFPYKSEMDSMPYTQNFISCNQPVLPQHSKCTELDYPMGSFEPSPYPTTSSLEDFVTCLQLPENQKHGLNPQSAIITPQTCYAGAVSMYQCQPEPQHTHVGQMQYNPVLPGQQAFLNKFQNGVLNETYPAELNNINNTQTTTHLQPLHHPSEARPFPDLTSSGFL
Method in brief: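 Measured in HG2L7.5c1 cells: CellTiter-Fluor signal (30 min incubation, 37C) for viability, then luciferase luminescence (30 min, room temperature). Compound contact time was 24 h at 37C, following a 5 h pre-incubation.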

[12] = molecular target: Peroxisome proliferator-activated receptor gamma (Homo sapiens) (UniProt P37231); experiment: qHTS assay to identify small molecule agonists of the peroxisome proliferator-activated receptor gamma (PPARg) signaling pathway (AID 743094; active means well fitted activation curve with a large enough effect in the signal ratio in the repeat runs, not every such curve was filed as active; inconclusive means weak or mixed curves, or effect the other way; inactive means no such curve, though single readings can be large or run the other way; the % refers to the signal ratio)
Peroxisome proliferator-activated receptor gamma (Homo sapiens), sequence (P37231 whole entry, looked up): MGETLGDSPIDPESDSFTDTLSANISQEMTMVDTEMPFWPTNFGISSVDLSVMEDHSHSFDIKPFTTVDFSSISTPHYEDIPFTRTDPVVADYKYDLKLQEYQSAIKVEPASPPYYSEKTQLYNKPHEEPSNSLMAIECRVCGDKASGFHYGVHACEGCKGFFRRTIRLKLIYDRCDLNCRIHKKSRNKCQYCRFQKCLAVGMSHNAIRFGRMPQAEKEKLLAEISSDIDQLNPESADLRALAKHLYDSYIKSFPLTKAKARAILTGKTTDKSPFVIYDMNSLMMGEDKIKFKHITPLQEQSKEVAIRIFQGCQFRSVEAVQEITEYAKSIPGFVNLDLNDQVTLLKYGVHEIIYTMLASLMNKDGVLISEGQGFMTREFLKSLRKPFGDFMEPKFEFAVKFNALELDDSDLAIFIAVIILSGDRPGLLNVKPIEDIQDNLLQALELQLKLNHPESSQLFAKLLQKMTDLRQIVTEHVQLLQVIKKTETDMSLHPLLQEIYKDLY
Method in brief: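 Agonist activity was taken from a beta-lactamase reporter (FRET substrate, 1 h at room temperature) in HEK293H cells carrying a PPARg UAS-bla construct. Compounds in DMSO were incubated 17 h at 37C after a 5 h cell pre-incubation.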

[13] = molecular target: Estrogen receptor (Homo sapiens) (UniProt P03372); experiment: qHTS assay to identify small molecule antagonists of the estrogen receptor alpha (ER-alpha) signaling pathway (AID 743069; active means well fitted curve in the direction sought with a large enough effect in the signal ratio in the repeat runs, not every such curve was filed as active; inconclusive means weak or mixed curves, or effect the other way; inactive means no such curve, though single readings can be large or run the other way; the % refers to the signal ratio; further: potency means the concentration at half of the fitted maximal effect)
Estrogen receptor (Homo sapiens), sequence (P03372 whole entry, looked up): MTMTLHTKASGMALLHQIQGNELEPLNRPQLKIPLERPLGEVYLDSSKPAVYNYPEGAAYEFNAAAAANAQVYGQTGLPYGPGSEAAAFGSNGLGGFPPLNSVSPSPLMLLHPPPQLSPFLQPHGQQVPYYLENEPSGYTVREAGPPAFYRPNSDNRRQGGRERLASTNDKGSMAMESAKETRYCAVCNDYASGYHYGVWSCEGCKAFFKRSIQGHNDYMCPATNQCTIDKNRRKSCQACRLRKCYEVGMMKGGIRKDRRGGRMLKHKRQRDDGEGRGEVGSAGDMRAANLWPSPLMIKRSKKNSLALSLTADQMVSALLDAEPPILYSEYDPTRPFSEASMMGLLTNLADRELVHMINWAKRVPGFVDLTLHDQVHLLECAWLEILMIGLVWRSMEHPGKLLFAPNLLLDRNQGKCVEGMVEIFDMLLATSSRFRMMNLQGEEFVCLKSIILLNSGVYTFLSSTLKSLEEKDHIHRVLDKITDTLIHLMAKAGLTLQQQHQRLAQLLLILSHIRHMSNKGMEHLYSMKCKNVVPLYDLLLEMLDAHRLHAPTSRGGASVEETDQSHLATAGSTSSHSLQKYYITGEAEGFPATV
Method in brief: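 Beta-lactamase FRET fluorescence is read after 2 hr at room temperature with LiveBLAzer B/G substrate. Before that, ER-alpha-bla HEK293 cells sit 4 hr after plating, then receive compound plus 17beta-estradiol and incubate 18 hr at 37C.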

[14] = molecular target: Estrogen receptor (Homo sapiens) (UniProt P03372); experiment: qHTS assay to identify small molecule agonists of the estrogen receptor alpha (ER-alpha) signaling pathway (AID 743075; calls by dose curve;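 further: HEK293 GripTite cells with ER-alpha and UAS-driven beta-lactamase reporter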); conditions: HEK293 ER-alpha-UAS-bla, beta-lactamase FRET ratio, 18 h; activation: at 70.1 µM (top of the series)
[15] = molecular target: Estrogen receptor (Homo sapiens) (UniProt P03372); experiment: qHTS assay to identify small molecule agonists of the estrogen receptor alpha (ER-alpha) signaling pathway using the BG1 cell line (AID 743079); conditions: BG1Luc4E2 cells, ERE-luciferase agonist, 22 h; for activation: at 70.3 µM (top of the series); further: potency means the concentration at half of the fitted maximal effect; on all read-outs here: nearly all actives have a fitted effect of over 20% in size
[16] = qHTS assay to identify small molecule antagonists of the estrogen receptor alpha (ER-alpha) signaling pathway using the BG1 cell line (AID 743080; calls by dose curve;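 further: BG1 cells stimulated with 17beta-estradiol alongside compound; nearly all actives have a fitted effect of over 25% in size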; further: potency means the concentration at half of the fitted maximal effect)
Method in brief: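 BG1-Luc-4E2 cells (endogenous full-length ER-alpha, 4xERE luciferase) hormone-starved 5 days in charcoal-stripped FBS, plated 4,000/well for 24 h, then compound plus 17beta-estradiol for 21.5 h at 37 C; ONE-Glo luminescence read.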

[17] = molecular target: Peroxisome proliferator-activated receptor gamma (Homo sapiens) (UniProt P37231); experiment: qHTS assay to identify small molecule antagonists of the peroxisome proliferator-activated receptor gamma (PPARg) signaling pathway (AID 743191; calls by dose curve; further: nearly all actives have a fitted effect of over 30% in size)
Method in brief: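 GeneBLAzer PPARg UAS-bla HEK293H cells, 5 h post-plating, exposed to compounds 17 h at 37C. LiveBLAzer B/G FRET substrate added for 1 h at room temperature; beta-lactamase reporter read by fluorescence intensity.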

[18] = qHTS assay for small molecule agonists of the antioxidant response element (ARE) signaling pathway - cell viability counter screen (AID 743203; calls by dose curve; further: nearly all actives have a fitted effect of over 55% in size; further: potency means the concentration at half of the fitted maximal effect)
Method in brief: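 Viability counter screen: CellTiter-Glo luminescence, read after 30 min at room temperature, in ARE-bla HepG2 wells. Compound exposure lasted 16 h at 37C/5% CO2, following a 5 h pre-incubation of the cells after plating.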

Structure (SMILES)	Potency [1]	Potency [2]	Potency [3]	Potency [4]	Potency (Aromatase (Homo sapiens))	Potency [5]	Potency [6]	Potency [7]	Potency [8]	Potency [9]	Potency [10]	Potency [11]	Potency [12]	Potency [13]	Potency [14]	activation [15]	Potency [16]	Potency [17]	Potency [18]	Potency [15]
Cc1cc(N)c(S(=O)(=O)O)cc1Cl	inactive	inactive	inactive	inactive	inactive	inactive	inactive	inactive	inactive	inactive	inactive									
O=[N+]([O-])c1cc(Cl)c(Cl)c(Cl)c1Cl	60.9 µM (active)	inactive	inactive	inactive		60.9 µM (active)	inactive	inactive	3.42 µM (active)			inactive	inactive							
CCC(C)(C)C1CCCCC1OC(C)=O (centres undefined)	inactive	inactive	inactive	inactive	inactive	inactive	inactive	inactive				inactive	inactive	inactive	inactive	7.91%	inactive	inactive	inactive	
CCCCCCCC/C=C\CCCCCCCCOCCO	11.2 µM (active)	inactive	56.8 µM (active)	39.8 µM (active)	35.5 µM (active)	79.4 µM (active)		56.8 µM (active)		28.4 µM (active)		inactive		9 µM [inconclusive] (active)			10 µM (active)		63.1 µM (active)	
O=C(O)c1c(Cl)cccc1Cl	inactive	inactive	inactive	inactive	inactive	inactive		inactive	inactive	inactive	inactive	inactive	inactive					inactive	inactive	
CCCCCOC(=O)CCCC	inactive	inactive	inactive	inactive	inactive	inactive	inactive	inactive	inactive	inactive		inactive	inactive	inactive	inactive	-1.52%	inactive	inactive	inactive	
CN(C)[C@@H]1C(=O)C(C(N)=O)=C(O)[C@@]2(O)C(=O)C3=C(O)c4c(O)ccc(Cl)c4[C@@H](O)[C@H]3C[C@@H]12	inactive	inactive	inactive	inactive	inactive	inactive	inactive			inactive	inactive	inactive	inactive						inactive	
Nc1ccc2c3c(cccc13)-c1ccccc1-2	43.7 µM (active)	inactive						49.5 µM (active)		inactive									inactive	8.72 µM (active)
CCCCC(CC)COP(=O)(O)OCC(CC)CCCC (centres undefined)	61.3 µM (active)	inactive	39 µM (active)	inactive	inactive	inactive	inactive	inactive		49.1 µM (active) and 43.6 µM (active)		inactive		4.36 µM [inconclusive] (active)	inactive		inactive			
O=C(O)c1ccc(Cl)c(Cl)c1	inactive	inactive	inactive	inactive	inactive	inactive	inactive			inactive	inactive	inactive	inactive		inactive	-5.68%			inactive	
O=C1CCCCCN1SSN1CCCCCC1=O	27.3 µM (active)	inactive	inactive	inactive				inactive	inactive	inactive		inactive	inactive		inactive	-12.6%	inactive	inactive	inactive	
N/C(=N\N=C\c1ccc(Cl)cc1)N/N=C/c1ccc(Cl)cc1	29.8 µM (active)	inactive	inactive	inactive	inactive	inactive	inactive	21.1 µM (active)				13.3 µM (active)	inactive	inactive	inactive	-3.33%	inactive		29.8 µM (active)	
CCc1cc(Cc2cc(CC)cc(C(C)(C)C)c2O)c(O)c(C(C)(C)C)c1	6.11 µM (active)	inactive	15.5 µM (active)	68.6 µM (active)	30.6 µM (active)	61.1 µM (active)	inactive	6.92 µM (active)		5.49 µM (active)		inactive							21.7 µM (active)	
O=C(Oc1cccc2cccnc12)c1ccccc1	13.3 µM (active)		inactive	inactive	18.8 µM (active)	21.1 µM (active)	inactive	inactive				inactive		inactive	inactive					
Cc1cc(=O)oc2cc(N(C)C)ccc12	inactive	inactive	inactive		inactive			inactive		inactive	34.7 µM (active)								inactive	
